PAD4 FP inh: PAD4 (human) enzyme inhibition; Q9UM07; recombinant PAD4, RCA probe fluorescence polarization; inhibition, % at 6.36 µM; actives 0.41% (n = 330,000);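 active means percent inhibition above a cutoff equal to the mean of all tested compounds plus 3 SD, cut at about 15% in these data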
LYPLA2 counter: counter-screen for PME1 inhibitors: inhibitors of human LYPLA2 | inhibition, % at 5.9 µM | AID 2177 | actives 0.38% (n = 320,000) | recombinant LYPLA2, FP-Rh probe fluorescence polarization;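 active means inhibition above the screen-wide mean plus 3 SD, limit set per campaign, cut at about 26% in these data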
Target sequence (O95372 whole entry, looked up): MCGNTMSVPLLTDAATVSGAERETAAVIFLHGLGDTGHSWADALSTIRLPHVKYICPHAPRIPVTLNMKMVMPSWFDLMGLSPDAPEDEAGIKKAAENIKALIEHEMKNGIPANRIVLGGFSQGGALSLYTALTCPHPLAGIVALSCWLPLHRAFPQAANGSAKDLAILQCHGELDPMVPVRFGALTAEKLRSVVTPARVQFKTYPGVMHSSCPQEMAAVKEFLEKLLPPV
LYPLA1 counter: blocks human lysophospholipase 1, a PME1 counter-screen. O75608. recombinant LYPLA1, FP-Rh probe fluorescence polarization. inhibition, % at 5.9 µM. actives 0.16% (n = 320,000). AID 2174;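 active means inhibition above the mean of all tested compounds plus 3 SD, set per campaign, cut at about 14% in these data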;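 further: inhibitors block serine hydrolase probe labeling of LYPLA1 so polarization falls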
Fam108B counter: blocks mouse Fam108B hydrolase in RBBP9 counter-screen; actives 0.33% (n = 300,000); recombinant Fam108B, FP-Rh probe fluorescence polarization; inhibition, % at 9.51 µM;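 active means inhibition above the screen mean inhibition plus 3 SD, computed separately per campaign, cut at about 18% in these data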;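 further: inhibitors lower polarization as less probe binds the enzyme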
PME-1 primary: blocks human protein phosphatase methylesterase 1; Q9Y570; inhibition, % at 5.9 µM; actives 0.53% (n = 320,000); AID 2130; recombinant PME-1, FP-Rh probe fluorescence polarization;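 active means inhibition above the campaign mean of all compounds plus 3 SD, cut at about 26% in these data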;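 further: competitive labeling of PME-1 active site by serine hydrolase directed probe; inhibitors block probe labeling so polarization falls and inhibition rises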
GSTO1 inh: GSTO1 inhibition, counter-screen for RBBP9 inhibitors; inhibition, % at 5.96 µM; P78417; actives 1.1% (n = 300,000); recombinant GSTO1, activity-based probe fluorescence polarization; AID 1974;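 active means inhibition above the campaign mean inhibition plus 3 SD, cut at about 35% in these data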
Target sequence (P78417 whole entry, looked up): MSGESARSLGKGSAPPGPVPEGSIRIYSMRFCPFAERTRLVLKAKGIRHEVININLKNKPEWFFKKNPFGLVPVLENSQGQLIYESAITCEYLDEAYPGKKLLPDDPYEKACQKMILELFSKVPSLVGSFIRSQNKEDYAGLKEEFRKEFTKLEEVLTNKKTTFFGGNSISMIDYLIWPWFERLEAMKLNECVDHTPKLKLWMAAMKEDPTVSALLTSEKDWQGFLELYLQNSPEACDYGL
LYPLA2 conf: counter-screen for PME1 inhibitors: confirmation of human LYPLA2 inhibitors; shares compounds with LYPLA2 counter; actives 72% (n = 1,100); inhibition, % at 5.9 µM; recombinant LYPLA2, FP-Rh probe fluorescence polarization;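 active means mean inhibition across replicates above the hit cutoff set in the primary screen, cut at about 26% in these data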;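 further: blocked labeling of the enzyme by serine hydrolase FP-Rh probe lowers polarization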
LYPLA2 ABPP: blocks human acyl-protein thioesterase 2 in gel ABPP; inhibition, % at 20 µM; actives 30% (n = 150); rhLYPLA2 in mouse brain proteome, gel ABPP FP-Rh; shares compounds with LYPLA2 counter;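 active means inhibition of LYPLA2 enzyme probe labeling above about 50%, limit read from the data; inactive means inhibition below that limit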;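 further: loss of FP-Rh probe labeling of the LYPLA2 gel band measured as band density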
Of the large screens only hits and unclear results are named; the others gave an inactive call (follow-up assays come after a bar, where shown). Most compounds without a hit are left out; they make up all but 1.8% or so of the library.

O=C1c2ccc(Oc3ccc4c(c3)C(=O)N(CCCCO)C4=O)cc2C(=O)N1CCCCO	LYPLA2 counter 29 | LYPLA2 conf 35
O=C(CCCN1C(=O)c2cccc3cccc(c23)C1=O)N1CCN(c2ccccc2O)CC1	LYPLA2 counter 49 | LYPLA2 conf 49
Fc1ccc(CSc2ncnc3ccccc23)cc1	LYPLA2 counter 26.1 | LYPLA2 conf 25.9
CCOC(=O)Nc1nnc(-c2ccccc2OC)s1	none
CCOC(=O)N1CCN(c2ccc(C(F)(F)F)cn2)CC1	none
CCn1c(=O)c(C(=O)CN2CCN(Cc3ccc4c(c3)OCO4)CC2)c(N)n(Cc2ccccc2)c1=O	LYPLA2 counter 26 | LYPLA2 conf inactive
Cc1ccnc(NC(=O)CNC(=O)Cc2cccc3ccccc23)c1	none
CC1(C)Cc2c(sc3nnn(CC(=O)Nc4ccccc4)c(=O)c23)CO1	LYPLA2 counter 28.0 | LYPLA2 conf 36.1
COc1cc(C=NNC(=O)C(NC(=O)c2ccccc2)c2n[nH]c(=O)c3ccccc23)ccc1OCC(N)=O (centres undefined)	none (no result: PAD4 FP inh, LYPLA2 counter, LYPLA1 counter, Fam108B counter, PME-1 primary, GSTO1 inh) | LYPLA2 ABPP 61
CC(=O)Nc1ccc(NC(=O)Cc2ccc(-c3ccccc3)cc2)cc1	none
Cc1cc(C)c(OCC(=O)Nc2ccc(N3CCOCC3)cc2)c(Br)c1	LYPLA2 counter 28 | LYPLA2 conf inactive
Cc1ccc(-c2noc(C3CCN(S(=O)(=O)c4ccc5c(c4)OCCO5)CC3)n2)o1	LYPLA2 counter 56 | LYPLA2 conf 54 | LYPLA2 ABPP inactive
COCCCNC(=O)c1sc2ncn(CC(=O)Nc3ccc(C)c(Cl)c3)c(=O)c2c1C	LYPLA2 counter 42 | LYPLA2 conf 35
Cc1cc(CCCCCCCCc2cc(C)cc(=O)o2)oc(=O)c1	LYPLA2 counter 37.4 | LYPLA2 conf 44.8
COc1ccc(N2CCN(C(=O)CNS(=O)(=O)c3ccc(Br)s3)CC2)cc1	LYPLA2 counter 27 | LYPLA2 conf 33
COc1ccc2c(c1)CCc1cc(C(=O)N3CCN(c4ccc(N5CCOCC5)nn4)CC3)sc1-2	LYPLA2 counter 59 | LYPLA2 conf 60 | LYPLA2 ABPP inactive
COc1ccc(C(NC(=O)CC(C)C)c2c(O)ccc3ccccc23)cc1 (centres undefined)	none
Cc1ccc(C(=O)N2CCN(C)CC2)cc1S(=O)(=O)N1CCCCCC1	LYPLA2 counter 27.2 | LYPLA2 conf inactive
COc1ccc(S(=O)(=O)N2CCC(CN3C(=O)c4cccc5cccc(c45)C3=O)CC2)cc1	none
COc1cc(C(=O)N2CCN(C(=O)c3cc(-c4ccc(Br)cc4)n[nH]3)CC2)cc(OC)c1OC	LYPLA2 counter 28 | LYPLA2 conf 32
COc1cc(CC(=O)OCC(=O)NCc2cccs2)cc(OC)c1OC	none (no result: LYPLA2 counter, LYPLA1 counter, Fam108B counter, PME-1 primary, GSTO1 inh)
Nc1c(Cl)cc(-c2cn(CCC(=O)O)c(-c3ccncc3)n2)cc1Cl	none
O=C(c1ccc(CSc2nc3ccncc3[nH]2)cc1)N1CCN(c2cccc(Cl)c2)CC1	LYPLA2 counter 33 | LYPLA2 conf 31
c1ccc(-c2ccc(C(c3ccccc3)n3ccnc3)cc2)cc1 (centres undefined)	LYPLA2 counter 27 | LYPLA2 conf inactive
Cc1cc(C)c(C(=O)N2CCCC(N3CCN(c4cccc(C(F)(F)F)c4)CC3)C2)o1 (centres undefined)	LYPLA2 counter 52.0 | LYPLA2 conf 50.5 | LYPLA2 ABPP inactive
O=C(O)c1nn(CC(=O)N2CCN(c3ncc(C(F)(F)F)cc3Cl)CC2)c(=O)c2ccccc12	LYPLA2 counter 26 | LYPLA2 conf 30
COC(=O)c1ccc(N=CC2=C(O)CC(c3ccccc3)CC2=O)cc1 (centres undefined)	none
Cc1ccc(NC(=O)CCN2C(=O)NC3(CCCC3)C2=O)c(C)c1	none (no result: Fam108B counter, GSTO1 inh)
Cc1ccc(N/C=C(/C#N)c2ccsc2)cc1	none
COc1cc(CNC(C)c2ccccc2)cc(Br)c1OCc1ccccc1 (centres undefined)	none
